High-throughput results (PubChem)
In the library only some 3.1% were active in any assay of this set; here they are far more common.
TRb-SRC2 inh: disrupts binding of human TR beta to SRC2; P10828; TRbeta-SRC2 peptide binding, fluorescence polarization; receptor liganded with 1 µM T3; Potency, µM (titrated, usually from 106 µM), for inactives: at the top dose activity change, negative = inhibition, actives largely listed as inhibitors; hit rate 0.065% among 280,000; AID 1469;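 also: plate controls were bound peptide for no effect and peptide without receptor for full effect; nearly all actives have a fitted effect of over 50% in size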
Target sequence (P10828 whole entry, looked up): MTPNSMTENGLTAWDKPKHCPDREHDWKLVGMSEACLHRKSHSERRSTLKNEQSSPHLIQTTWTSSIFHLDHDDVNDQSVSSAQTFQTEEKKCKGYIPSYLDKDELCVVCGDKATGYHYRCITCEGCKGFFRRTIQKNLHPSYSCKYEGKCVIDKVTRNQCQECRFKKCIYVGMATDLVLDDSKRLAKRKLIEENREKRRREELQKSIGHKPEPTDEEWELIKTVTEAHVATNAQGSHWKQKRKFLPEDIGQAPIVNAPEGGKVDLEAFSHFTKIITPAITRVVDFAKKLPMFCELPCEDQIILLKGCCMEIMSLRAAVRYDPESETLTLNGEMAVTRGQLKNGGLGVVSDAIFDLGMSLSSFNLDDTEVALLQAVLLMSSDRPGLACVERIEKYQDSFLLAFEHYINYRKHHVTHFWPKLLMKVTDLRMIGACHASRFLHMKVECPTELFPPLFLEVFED
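Decrease in fluorescence polarization of 20 nM Texas Red SRC2 coactivator peptide flagged inhibition of its binding to 0.6 uM TRb LBD; 1 uM T3 included, incubation 5 hr, ex 555/em 632 nm.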
Tau fluor cs: counter-screen for tau fibril formation inhibitors. hit rate 0.93% among 280,000. AID 1463. tau K18 P301L Alexa594 fluorescence, heparin fibrillization. Potency, µM (highest dose often 57.7 µM), for inactives: at the top dose activity change, negative = decrease; also: nearly all actives have a fitted effect of over 55% in size
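Human tau K18 P301L (15 uM unlabeled, 0.24 uM Alexa 594-labeled) in 100 mM sodium acetate pH 7 with 20 uM heparin, 6 hr at 37 C. ThT 30 uM added, 1 hr ambient; Alexa 594 FP and total fluorescence read at 555/632 nm.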
Tau fibril ThT: blocks human tau fibril formation measured by thioflavin T; P10636; Potency, µM (highest dose often 57.4 µM), inactives show at the top dose activity, negative = inhibition, most hits filed as inhibitors; hit rate 2.1% among 270,000; AID 1460; recombinant tau K18 P301L (four-repeat tau fragment), heparin-induced fibrillization, ThT fluorescence; also: nearly all actives have a fitted effect of over 55% in size
Target sequence (P10636 561-689 P618L limits assumed): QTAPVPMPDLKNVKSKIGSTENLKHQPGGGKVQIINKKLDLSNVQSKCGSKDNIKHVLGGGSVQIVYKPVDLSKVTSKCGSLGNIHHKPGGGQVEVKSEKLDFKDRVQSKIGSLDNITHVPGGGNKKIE
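Heparin-induced (20 uM) aggregation of recombinant human K18 P301L tau, 15 uM unlabeled with 0.24 uM labeled, pH 7 acetate buffer, 6 hr at 37 C with compound. Fibrils quantified by 30 uM ThT fluorescence after 1 hr ambient incubation.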
Tau fibril FP: inhibitors of human tau fibril formation | P10636 | Potency, µM (top dose mostly 57.7 µM), for the others: at the highest dose activity, negative = inhibition, usual class: inhibitors | AID 1468 | K18 P301L tau heparin fibrillization, Alexa594 FP, 6 h | hit rate 0.39% among 280,000; also: nearly all actives have a fitted effect of over 55% in size
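Quantitative HTS format: compounds meet 15 uM recombinant K18 P301L tau and Alexa 594-tau tracer in 100 mM sodium acetate pH 7; 20 uM heparin triggers fibrillization at 37 C over 6 hr; FP gives the signal.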
TR SRC2 fluor cs: Texas Red fluorescence interference in TRb-SRC2 counter-screen. TRb/SRC2 Texas Red total fluorescence interference. Potency, µM (top dose mostly 106 µM), for inactives: top-dose fluorescence change, negative = quenching. hit rate 0.29% among 280,000; active = well fitted curve in either direction with a large enough effect; inconclusive = small, poorly fitted or top-dose-only effect
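Flags fluorescent or light-absorbing compounds by total fluorescence, S + 2P, at 555 nm excitation and 632 nm emission. Mixture: 20 nM Texas Red SRC2 peptide, 0.6 uM human TRb LBD, 1 uM T3, 5% DMSO; compound exposure 5 h at ambient temperature.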
* = called active by the depositor; [ ] = another dose, or the depositor's remark. Unless noted, calls follow the shape of the dose curve; as a rule, active = well fitted curve in the direction sought with a large enough effect; inconclusive = small, poorly fitted or top-dose-only effect, or another doubt; inactive = no such curve, though single readings can be large; an effect the other way counts as inactive or inconclusive. Unless noted, % is scaled to controls: 0 for no effect and ±100 for the full control effect; potency is read from the fitted curve at half-maximal effect.

For Fc1cccc2sc(Nc3nnc(-c4ccco4)o3)nc12 the results were TRb-SRC2 inh -9.2%, Tau fluor cs -23.1%, Tau fibril ThT 12.6µM*, Tau fibril FP -5.2% and TR SRC2 fluor cs -4.5%.
`CN1CCN(NS(=O)(=O)c2ccc(Cl)s2)CC1` gave TRb-SRC2 inh 1.8%, Tau fluor cs -25.5%, Tau fibril ThT 17.8µM*, Tau fibril FP inconclusive and TR SRC2 fluor cs 0.9%.
For N#C/C(=C(/O)c1ccc([N+](=O)[O-])o1)c1nc2ccccc2[nH]1 the results were TRb-SRC2 inh -0.5%, Tau fluor cs inconclusive, Tau fibril ThT 7.08µM*, Tau fibril FP 5.4% and TR SRC2 fluor cs -2.3%.
CNC(=O)N(O)C1N(/N=C/c2cccnc2)C(=S)SC1(C)C (configuration not stated) was read as TRb-SRC2 inh -9.9%, Tau fluor cs -10.0%, Tau fibril ThT -8.4%, Tau fibril FP -5.7% and TR SRC2 fluor cs -1.8%.
Screening O=C(C1=C(O)C(=O)N(c2ncccn2)C1c1ccc(Cl)c(Cl)c1)c1ccco1 (configuration not stated) returned TRb-SRC2 inh -4.4%, Tau fluor cs inconclusive, Tau fibril ThT 17.8µM*, Tau fibril FP inconclusive and TR SRC2 fluor cs -1.4%.
CC1C(=O)Nc2ccccc2N1C(=O)C1CC1 (configuration not stated) was read as TRb-SRC2 inh 4.0%, Tau fluor cs -16.1%, Tau fibril ThT -12.0%, Tau fibril FP -5.0% and TR SRC2 fluor cs 0.8%.
For COc1ccc(/C=C(/C#N)c2nc(-c3ccc(-c4ccccc4)cc3)cs2)cc1OC the results were TRb-SRC2 inh inconclusive, Tau fluor cs -9.2%, Tau fibril ThT inconclusive, Tau fibril FP inconclusive and TR SRC2 fluor cs inconclusive.
For COC(=O)c1ccccc1NC(=O)COC(=O)c1ccccc1N=Nc1ccc(N(C)C)cc1 the results were TRb-SRC2 inh -4.2%, Tau fluor cs inconclusive, Tau fibril ThT 4.47µM*, Tau fibril FP 16.6% and TR SRC2 fluor cs -1.0%.
N=c1c2ccccc2nnn1-c1ccc(C(F)(F)F)cc1 was read as TRb-SRC2 inh -5.0%, Tau fluor cs -3.5%, Tau fibril ThT 4.1%, Tau fibril FP inconclusive and TR SRC2 fluor cs -3.7%.
Screening COc1ccc(NC(=O)Nc2ccc3c(c2)N(C)C(=O)CS3)cc1Cl returned TRb-SRC2 inh 3.2%, Tau fluor cs 6.31µM*[quencher], Tau fibril ThT inconclusive, Tau fibril FP inconclusive and TR SRC2 fluor cs 0.3%.
Cn1c(=O)c2c(SCC(=O)N3CCc4ccccc43)nc(-c3ccccc3Cl)nc2n(C)c1=O was read as TRb-SRC2 inh 4.7%, Tau fluor cs 2.9%, Tau fibril ThT -1.2%, Tau fibril FP 0.9% and TR SRC2 fluor cs -1.4%.
`Nc1ccccc1Nc1cc(-c2ccccc2)nn1-c1cccc(Cl)c1` gave TRb-SRC2 inh 6.9%, Tau fluor cs 11.2µM*[quencher], Tau fibril ThT inconclusive, Tau fibril FP inconclusive and TR SRC2 fluor cs 3.8%.
`Cc1ccc(Nc2cc(C)nc(-c3ccccc3O)n2)cc1` gave TRb-SRC2 inh 12.3%, Tau fluor cs 8.91µM*[quencher], Tau fibril ThT inconclusive, Tau fibril FP inconclusive and TR SRC2 fluor cs -0.5%.
`O=c1c2[nH]c3ccccc3c2ncn1CCC1=CCCCC1` gave TRb-SRC2 inh -5.6%, Tau fluor cs -13.3%, Tau fibril ThT inconclusive, Tau fibril FP -6.9% and TR SRC2 fluor cs 0.2%.
Screening COC(=O)c1cnc(N2CCN(c3ccc(OC)cc3)CC2)c2ccccc12 returned TRb-SRC2 inh -10.6%, Tau fluor cs inconclusive, Tau fibril ThT 11.2µM*, Tau fibril FP -5.1% and TR SRC2 fluor cs 0.6%.
COc1ccc(NC(=O)c2ccc3c(c2)N(Cc2cccc(Cl)c2)C(=O)c2ccccc2S3=O)cc1Cl (configuration not stated) was read as TRb-SRC2 inh -4.8%, Tau fluor cs -21.6%, Tau fibril ThT 4.3%, Tau fibril FP inconclusive and TR SRC2 fluor cs 1.3%.
For CN(C)/C=C1/C(=O)N(c2ccc([N+](=O)[O-])cc2)N=C1c1ccccc1 the results were TRb-SRC2 inh 8.5%, Tau fluor cs inconclusive, Tau fibril ThT 22.4µM*, Tau fibril FP -11.0% and TR SRC2 fluor cs -11.3%.
`COc1ccc(NC(=O)c2cc(S(=O)(=O)NCC3COc4ccccc4O3)ccc2F)cc1` (configuration not stated) gave TRb-SRC2 inh -3.9%, Tau fluor cs inconclusive, Tau fibril ThT -8.0%, Tau fibril FP 2.3% and TR SRC2 fluor cs 4.8%.
CCN(CC)S(=O)(=O)c1ccc(N=NC2=C(O)CCCC2=O)cc1 was read as TRb-SRC2 inh 39.8µM*, Tau fluor cs -10.0%, Tau fibril ThT -10.7%, Tau fibril FP -1.9% and TR SRC2 fluor cs 44.7µM*[fluorescent].
For Cc1ccc(/C=N/n2c(=O)c(C(C)(C)C)nn3cnnc23)cc1 the results were TRb-SRC2 inh inconclusive, Tau fluor cs -1.5%, Tau fibril ThT 2.7%, Tau fibril FP inconclusive and TR SRC2 fluor cs 0.0794µM*[quencher].
For COc1cc(/C=C(\C#N)c2nc3c(s2)CCCC3)ccc1O the results were TRb-SRC2 inh -19.9%, Tau fluor cs 14.1µM*[quencher], Tau fibril ThT 11.2µM*, Tau fibril FP 4.2% and TR SRC2 fluor cs -4.5%.
For Cc1ccc(NC(=O)Nc2ccc3nc(N4CCN(C)CC4)cc(C)c3c2)cc1C the results were TRb-SRC2 inh -4.4%, Tau fluor cs 4.47µM*[quencher], Tau fibril ThT 8.91µM*, Tau fibril FP 3.3% and TR SRC2 fluor cs -18.1%.
Screening O=C(Cn1cc(S(=O)(=O)N2CCN(c3ccccc3F)CC2)c2ccccc2c1=O)Nc1cccc(C(F)(F)F)c1 returned TRb-SRC2 inh 5.8%, Tau fluor cs -24.9%, Tau fibril ThT 3.9%, Tau fibril FP 14.1µM* and TR SRC2 fluor cs -1.5%.
`CC(C)c1ccc2cc(C(C)C)ccc2c1` gave TRb-SRC2 inh -2.1%[201 µM] and TR SRC2 fluor cs 3.3%[201 µM].
`O=C(O)c1ccc(N/N=C/c2ccc(-c3cc(Cl)ccc3Cl)o2)cc1` gave TRb-SRC2 inh -3.9%, Tau fluor cs 10.2%[0.0958 µM], Tau fibril FP -0.9%[0.0958 µM] and TR SRC2 fluor cs -6.4%.
`N[C@H](C(=O)O)[C@H](O)C(=O)O` gave TRb-SRC2 inh 0.7%, Tau fluor cs -1.0%, Tau fibril ThT -3.6%, Tau fibril FP -0.7% and TR SRC2 fluor cs -17.7%.
`COc1ccc(NC(=O)c2c(C)oc3ccc(O)c(CN4CCCCCC4)c23)cc1Cl` gave TRb-SRC2 inh -8.5%, Tau fluor cs -22.5%, Tau fibril ThT -11.2%, Tau fibril FP -0.9% and TR SRC2 fluor cs 794µM*[quencher].
For CCCCS(=O)(=O)N1C2=NC(C(=O)OC)=C(C(=O)OC)[C@@H]3Nc4ccccc4[C@]23C[C@H]1C(=O)OC the results were TRb-SRC2 inh 6.9%[11.2 µM], Tau fluor cs -7.2%[11.6 µM], Tau fibril ThT 0.9%[11.5 µM], Tau fibril FP -0.4%[11.6 µM] and TR SRC2 fluor cs -3.4%[11.2 µM].
